From PubChem
Sampled rows, rich in hits. Any-hit rate of the full collection: about 0.78%.
PKA inh – PKA (human) kinase inhibition | P17612 | PKA Kemptide phosphorylation, Kinase-Glo ATP luminescence | inhibition, % at 6 µM | actives 0.1% (n = 65,000) | AID 524;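 active means inhibition above the screen-wide mean inhibition plus 3 SD, cut at about 21% in these data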
FXIa inh mix – factor XIa (human) inhibition, mixture screen. P03951. purified FXIa, fluorogenic substrate, pooled mixtures. actives 0.19% (n = 62,000). AID 680. inhibition, % at 5 µM;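 further: each value is inhibition by a whole ten-compound pool holding the compound; 0% = enzyme with no mixture and 100% = wells lacking enzyme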
Target sequence (P03951 19-387 limits assumed): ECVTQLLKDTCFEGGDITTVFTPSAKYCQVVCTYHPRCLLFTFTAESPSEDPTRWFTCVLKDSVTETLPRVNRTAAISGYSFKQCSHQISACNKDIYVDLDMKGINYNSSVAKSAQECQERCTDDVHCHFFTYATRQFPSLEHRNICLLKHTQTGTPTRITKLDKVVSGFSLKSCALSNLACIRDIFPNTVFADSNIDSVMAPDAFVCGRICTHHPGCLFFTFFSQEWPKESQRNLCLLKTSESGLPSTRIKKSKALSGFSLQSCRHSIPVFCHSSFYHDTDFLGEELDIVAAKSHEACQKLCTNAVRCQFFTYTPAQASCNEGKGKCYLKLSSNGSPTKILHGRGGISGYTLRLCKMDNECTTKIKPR
Target sequence (P03951 388-625 limits assumed): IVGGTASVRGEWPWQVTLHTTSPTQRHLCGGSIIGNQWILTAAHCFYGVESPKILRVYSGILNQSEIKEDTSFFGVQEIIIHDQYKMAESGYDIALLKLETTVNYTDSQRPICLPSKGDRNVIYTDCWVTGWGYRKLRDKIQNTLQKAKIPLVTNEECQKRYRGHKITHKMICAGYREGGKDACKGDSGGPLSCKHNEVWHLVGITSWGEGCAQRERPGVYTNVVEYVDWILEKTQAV
FXIIa mix inh – inhibitors of human coagulation factor XIIa, pooled mixtures. P00748. actives 0.2% (n = 62,000). purified FXIIa, fluorogenic substrate. inhibition, % at 5 µM;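 further: 0% = enzyme without compound and 100% = no enzyme blank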
ROCK2 inh – inhibitors of human Rho kinase 2; O75116; purified ROCK2, Kinase-Glo ATP depletion luminescence; inhibition, % at 6 µM; actives 0.35% (n = 60,000);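 active means inhibition above the screen-wide mean inhibition plus 3 SD, cut at about 18% in these data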;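 further: plate controls were DMSO wells for no effect and Y-27632 control wells after no-enzyme background subtraction for full effect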
Cathepsin G inh – inhibitors of human cathepsin G | P08311 | purified enzyme, AMC-tetrapeptide fluorescence, pooled mixtures | inhibition, % at 5 µM (by protocol) | actives 0.2% (n = 62,000);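 active means inhibition above 20% in each of the two mixture wells holding the compound; inactive means inhibition of 20% or less in either well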;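 further: 0% = enzyme control without mixture and 100% = blank lacking enzyme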
C1s inh – human complement C1s inhibition; P09871; purified C1s, fluorogenic AMC substrate, pooled mixtures; mean inhibition % of two 10-compound mixtures (hits give high values), % at 5 µM (by protocol); actives 0.16% (n = 62,000); AID 538;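 active means inhibition above 20% in each of the two 10-compound mixture wells holding the compound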;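 further: 0% = enzyme wells lacking compound mixture and 100% = no-enzyme blank wells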
* hit, by the source's call; / = no result shown. Unless noted, no stated cut-off is given here; in the data, active means inhibition above about 20% (passing the limit was not always enough); inactive means the rest.

SMILES	PKA inh	FXIa inh mix	FXIIa mix inh	ROCK2 inh	Cathepsin G inh	C1s inh
COC(=O)c1sc(N2C(=O)C(O)=C(C(=O)c3ccc(C)o3)C2c2ccc(F)cc2)nc1C (stereo unspecified)	9.5	39.8*	4.3	3.5	58.8*	19.6
O=C1c2ccccc2C(=O)N1c1nc(-c2cccs2)cs1	-1.6	1.8	20.3*	1.6	15.2	12.7
O=C(/N=C1\NC(=O)C(F)(C(F)(F)F)S1)NC1CCCCC1 (stereo unspecified)	3.1	24.2*	2.9	4.4	17.1	14.1
O=C(c1noc2c1CCc1ccccc1-2)N1CCOCC1	-5.0	3.5	10.3	-2.9	36.5*	-11.6
Cc1c(-c2nc(N)nc(Nc3ccccc3)n2)oc2ccccc12	2.5	2.1	3.2	-8.3	-1.7	4.2
CN(CCOc1ccc(Cl)cc1)c1ccc(S(=O)(=O)N2CCCCC2)cn1	4.6	39.8*	2.2	3.9	17.9	-13.6
CCN(CC)CCN1C(=O)C(=O)/C(=C(/O)c2ccc(F)cc2)C1c1ccncc1 (stereo unspecified)	2.2	/	/	7.0	/	/
Cc1ccc(NS(=O)(=O)c2cccc(C(=O)Nc3cc(C)on3)c2)cc1	-2.0	7.8	-2.3	/	-2.3	-15.0
CC(=O)Nc1ccc(NC(C)=O)s1	-5.9	6.5	8.5	-0.1	10.5	56.4*
C=CCNC(=O)C1CC(=O)N(c2ccc(OCC(=O)Nc3ccc(OC)cc3)cc2)C1 (stereo unspecified)	4.0	6.7	-0.4	-1.8	2.5	-1.6
O=C(c1noc2c1CCc1ccccc1-2)N1CCCc2ccccc21	0.9	8.6	-19.9	-0.9	39.2*	-32.1
CC1=C(C(=O)OC(C)C)C(C)NC(=O)N1 (stereo unspecified)	12.9	1.2	-6.2	5.3	9.6	-1.3
CCOc1cccc(C2C(C(=O)c3ccc(C)o3)=C(O)C(=O)N2c2nccs2)c1 (stereo unspecified)	-5.0	0.0	5.0	/	10.8	0.7
CCOC(=O)C1CCCN(CCC(=O)Nc2cccc(F)c2)C1 (stereo unspecified)	3.7	0.8	-3.6	4.7	-3.5	0.6
O=C(CSc1n[nH]c(-c2ccncc2)n1)c1ccccc1	43.1*	1.1	28.4	105.1*	11.3	3.6
Cc1c(OCc2nn[nH]n2)ccc2c3c(c(=O)oc12)CCCC3	4.0	5.9	-0.7	-1.0	11.2	11.6
Fc1ccccc1N1CCN(c2ncnc3[nH]ncc23)CC1	28.4*	-0.2	6.0	13.7	7.5	3.1
COc1cccc(NC(=O)CCSc2nnc3scc(-c4ccccc4)n23)c1	8.9	-8.6	1.8	/	6.7	-2.7
COc1ccccc1-c1cc(C(=O)NC(C)c2ccccc2)no1 (stereo unspecified)	2.9	9.3	-3.2	6.3	33.1*	7.3
NC(=O)C1CCN(C(=O)CN2CCc3ccccc32)CC1	12.5	0.8	1.0	8.1	11.9	3.0
CCOC(=O)C1CCN(CCC(=O)Nc2cccc(Cl)c2)CC1	-2.6	4.7	35.2*	0.5	0.7	-5.0
CCn1c(-c2ccc(OC)c(OC)c2)n[nH]c1=S	0.3	9.4	-15.3	0.3	-1.1	5.0
NC(=O)CN1CCN(c2ccccc2F)CC1	6.6	5.4	2.3	-0.5	8.0	7.8
COc1ccc2cc3c(N)c(C(=O)NCc4ccco4)sc3nc2c1	-5.8	-0.1	2.3	19.5*	-17.2	-15.2
Cc1cccc(NC(=O)CSc2n[nH]c(-c3ccncc3)n2)c1	21.2*	6.9	7.1	17.3	8.4	0.5
SMILES	PKA inh	FXIa inh mix	FXIIa mix inh	ROCK2 inh	Cathepsin G inh	C1s inh
N#C/C(C(=O)NCc1ccco1)=C1/SC(Cc2ccc(F)cc2)C(=O)N1c1ccccc1 (stereo unspecified)	8.9	26.1*	3.7	4.0	6.1	1.3
O=C(Nc1ccncc1)Nc1ccc(F)cc1F	2.9	5.6	2.1	22.7*	10.1	17.7
Nc1[nH]nc2nc(N3CCCC3)nc(-c3ccccc3)c12	25.6*	4.4	2.7	/	11.0	9.1
CCOc1cc2c(cc1OCC)C(c1cc(OC)c(O)c(OC)c1)NCC2 (stereo unspecified)	-6.2	5.0	23.8*	-2.1	1.2	-10.3
COC(=O)c1cc2occc2n1Cc1c(F)cccc1Cl	-4.2	-16.9	6.2	-3.1	-3.4	-47.9
O=C(NCC(c1cccnc1)N1CCN(c2ccc(F)cc2)CC1)c1cccc(Cl)c1 (stereo unspecified)	-2.4	6.4	62.0*	1.5	0.4	4.2
COc1ccc2c(Cl)c(C(N)=O)sc2c1	28.6*	6.0	5.6	50.2*	1.1	2.1
COc1ccccc1-c1cc(C(=O)NC(C)C)no1	6.4	7.0	5.0	1.2	13.0	7.3
O=C(CCS(=O)(=O)c1ccc(Cl)cc1)Oc1ccc2c(c1)OCO2	-4.6	2.0	4.9	-1.2	6.8	3.5
CCN(CC(=O)N1CCOCC1)S(=O)(=O)c1ccc(C)cc1	5.9	0.0	-19.0	6.6	11.1	16.8
CCN1C(=O)CC(N2CCC(Nc3ccc(OC)cc3)CC2)C1=O (stereo unspecified)	-1.1	21.2*	2.2	0.3	8.4	13.4
O=C(CC1NCCNC1=O)OCCCc1ccccc1 (stereo unspecified)	5.1	10.2	18.3	6.7	7.5	15.8
O=C(Nc1ccc2c(c1)OCO2)C1Cc2ccccc2CN1S(=O)(=O)c1cccs1 (stereo unspecified)	5.7	1.3	-1.5	3.1	3.0	-3.3
O=C(NCC(c1cccnc1)N1CCN(c2ccc(F)cc2)CC1)OCc1ccccc1 (stereo unspecified)	6.2	3.5	3.7	/	-6.2	16.8
CCOc1ccc(N(CC(=O)NC(C)(C)C)C(=O)c2ccco2)cc1	-3.1	5.9	5.2	-7.3	-2.0	-2.0
CCOc1cc2c(cc1OCC)C(c1ccc(O)c(OC)c1)NCC2 (stereo unspecified)	3.8	1.7	7.5	-2.8	-11.2	2.5
COC(=O)c1ccc(NC(=O)CSc2n[nH]c(-c3ccncc3)n2)cc1	11.5	-0.1	9.9	14.4	0.2	0.7
O=C(c1noc2c1CCc1ccccc1-2)N1CCc2ccccc2C1	14.2	4.2	-12.8	2.1	30.5*	0.5
CCCCn1c(-c2cc(Cl)ccc2OC)n[nH]c1=S	1.6	7.5	3.0	2.5	9.9	42.9*
O=C(c1cccnc1)N1CCCc2ccccc21	9.5	-2.0	8.5	6.3	-6.1	-3.4
O=C(CSc1n[nH]c(-c2ccncc2)n1)NCCc1ccccc1	19.6	-0.3	-12.0	6.6	2.6	-21.8
NC(=O)C1CCN(CC(=O)N2c3ccccc3CCc3ccccc32)CC1	11.0	6.9	29.8*	5.2	11.0	11.7
Cc1cc(C)n2nc3nc(N4CCCC4)nc(-c4ccccc4)c3c2n1	13.2	2.7	-0.8	6.8	-0.7	-8.1
CC(=O)N=c1c(C#N)cc2c(=O)n3cccc(C)c3nc2n1CC(C)C	6.4	-23.4	-15.9	-1.7	-13.8	-114.7
